# Paper PMC7862700, “An all-to-all approach to the identification of sequence-specific readers for epigenetic DNA modifications on cytosine”
# Columns and labels:
# Assay in all cases: DAPPL (digital affinity profiling via proximity ligation, sequencing); 10 mM Tris-HCl pH 7.5, 50 mM NaCl, 1 mM DTT, 4% glycerol, room temperature, 30 min; GST-TFs on glutathione beads, 16-mer random dsDNA library, 0.1% formaldehyde crosslink after washing; high values mean tight binding
# Conditions in all cases: protein: recombinant; tags: N-terminal GST; dsDNA, one strand shown
# ERF = biological target: T1, ERF (Homo sapiens, UniProt P50548 1-548)
# T1 sequence: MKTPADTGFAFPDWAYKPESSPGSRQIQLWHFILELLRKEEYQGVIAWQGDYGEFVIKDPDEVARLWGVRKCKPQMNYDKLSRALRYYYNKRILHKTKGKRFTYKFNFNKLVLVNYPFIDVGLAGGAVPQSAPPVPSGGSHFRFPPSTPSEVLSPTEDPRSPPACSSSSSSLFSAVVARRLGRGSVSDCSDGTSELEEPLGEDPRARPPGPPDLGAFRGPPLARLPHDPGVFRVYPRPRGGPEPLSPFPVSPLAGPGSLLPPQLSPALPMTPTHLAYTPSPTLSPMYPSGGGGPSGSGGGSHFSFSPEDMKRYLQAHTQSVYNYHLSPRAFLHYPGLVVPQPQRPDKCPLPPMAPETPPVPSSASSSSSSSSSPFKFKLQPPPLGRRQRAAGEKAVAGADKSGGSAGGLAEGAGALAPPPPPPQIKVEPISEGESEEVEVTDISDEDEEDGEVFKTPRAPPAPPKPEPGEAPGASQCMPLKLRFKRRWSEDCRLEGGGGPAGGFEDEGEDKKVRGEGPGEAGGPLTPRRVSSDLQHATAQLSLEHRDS
# Summary of the method: (§1)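 GST fusions of human transcription factors were expressed in yeast and captured with glutathione beads. Once given DNA barcodes and pooled alongside a tag-only sample, they were incubated for 30 min at room temperature with 200 nmole of a random double-stranded 16-mer DNA library in Tris/NaCl/DTT/glycerol buffer, then washed, crosslinked (0.1% formaldehyde), proximity-ligated, PCR-amplified and sequenced on an Illumina NextSeq500. The binding signal of each hexamer is its read frequency for a factor divided by its frequency for the tag-only sample.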
# ETV3L = biological target: T2, ETV3L (Homo sapiens, UniProt Q6ZN32 1-361)
# T2 sequence: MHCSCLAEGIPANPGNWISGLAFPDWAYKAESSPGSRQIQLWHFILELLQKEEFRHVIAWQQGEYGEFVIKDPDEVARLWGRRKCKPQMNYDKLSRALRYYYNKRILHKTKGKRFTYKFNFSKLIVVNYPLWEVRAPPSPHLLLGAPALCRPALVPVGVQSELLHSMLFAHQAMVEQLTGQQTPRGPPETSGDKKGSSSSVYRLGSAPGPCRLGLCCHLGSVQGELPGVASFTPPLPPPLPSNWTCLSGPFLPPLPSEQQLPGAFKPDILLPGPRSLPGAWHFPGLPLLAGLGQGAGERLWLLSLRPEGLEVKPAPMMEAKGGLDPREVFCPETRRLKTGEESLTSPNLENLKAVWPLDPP
# Summary of the method: as §1
# ETS2 = biological target: T3, ETS2 (Homo sapiens, UniProt P15036 1-469)
# T3 sequence: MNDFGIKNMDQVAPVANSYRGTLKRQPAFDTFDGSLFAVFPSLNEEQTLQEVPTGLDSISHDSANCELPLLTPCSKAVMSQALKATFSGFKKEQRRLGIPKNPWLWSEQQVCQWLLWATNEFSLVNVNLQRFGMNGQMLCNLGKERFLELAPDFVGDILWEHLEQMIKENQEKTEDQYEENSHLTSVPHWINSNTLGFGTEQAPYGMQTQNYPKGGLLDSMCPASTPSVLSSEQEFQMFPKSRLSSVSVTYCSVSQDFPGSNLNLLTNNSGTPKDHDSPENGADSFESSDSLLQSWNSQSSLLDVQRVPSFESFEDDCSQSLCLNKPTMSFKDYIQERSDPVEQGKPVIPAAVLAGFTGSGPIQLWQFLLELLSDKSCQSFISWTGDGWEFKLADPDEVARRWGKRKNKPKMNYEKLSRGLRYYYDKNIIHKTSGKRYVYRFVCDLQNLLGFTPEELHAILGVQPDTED
# Summary of the method: as §1
# SPDEF = biological target: T4, SPDEF (Homo sapiens, UniProt O95238 1-335)
# T4 sequence: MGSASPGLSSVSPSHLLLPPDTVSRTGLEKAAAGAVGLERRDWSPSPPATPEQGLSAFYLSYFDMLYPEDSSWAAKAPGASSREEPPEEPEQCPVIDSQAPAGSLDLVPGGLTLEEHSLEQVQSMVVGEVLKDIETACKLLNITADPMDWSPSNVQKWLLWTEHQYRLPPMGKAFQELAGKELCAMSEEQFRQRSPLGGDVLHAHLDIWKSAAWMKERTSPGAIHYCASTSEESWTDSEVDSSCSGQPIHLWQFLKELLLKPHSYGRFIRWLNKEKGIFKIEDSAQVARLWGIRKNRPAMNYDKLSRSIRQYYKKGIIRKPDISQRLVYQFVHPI
# Summary of the method: as §1
# ETV7 = biological target: T5, ETV7 (Homo sapiens, UniProt Q9Y603 1-341)
# T5 sequence: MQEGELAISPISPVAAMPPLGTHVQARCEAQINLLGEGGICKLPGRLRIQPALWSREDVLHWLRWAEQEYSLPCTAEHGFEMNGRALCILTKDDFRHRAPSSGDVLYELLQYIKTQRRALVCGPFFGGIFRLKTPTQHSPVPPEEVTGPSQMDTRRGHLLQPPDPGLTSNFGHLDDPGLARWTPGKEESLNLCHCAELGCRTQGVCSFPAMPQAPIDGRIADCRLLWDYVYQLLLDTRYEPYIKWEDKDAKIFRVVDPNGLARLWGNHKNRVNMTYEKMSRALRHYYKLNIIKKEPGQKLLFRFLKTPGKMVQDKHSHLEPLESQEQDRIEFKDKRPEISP
# Summary of the method: as §1
# ELF5 = biological target: T6, ELF5 (Homo sapiens, UniProt Q9UKW6-2 1-255)
# T6 sequence: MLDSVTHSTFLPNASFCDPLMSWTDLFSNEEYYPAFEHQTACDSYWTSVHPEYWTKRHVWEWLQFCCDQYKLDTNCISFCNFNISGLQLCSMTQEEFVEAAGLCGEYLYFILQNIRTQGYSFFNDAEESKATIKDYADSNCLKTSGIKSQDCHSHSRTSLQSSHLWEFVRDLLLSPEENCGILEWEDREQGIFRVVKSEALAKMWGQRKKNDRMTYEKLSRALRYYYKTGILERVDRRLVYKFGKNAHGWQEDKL
# Summary of the method: as §1
# ETV3 = biological target: T7, ETV3 (Homo sapiens, UniProt P41162-2 1-143)
# T7 sequence: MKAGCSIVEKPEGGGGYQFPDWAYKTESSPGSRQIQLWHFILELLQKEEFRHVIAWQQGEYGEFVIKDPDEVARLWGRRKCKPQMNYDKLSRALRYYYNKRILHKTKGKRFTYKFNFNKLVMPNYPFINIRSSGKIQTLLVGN
# Summary of the method: as §1
# ETV6 = ETV6 (Homo sapiens, UniProt P41212 1-452)
# Summary of the method: as §1
# Sequence of ETV6 (P41212 whole entry): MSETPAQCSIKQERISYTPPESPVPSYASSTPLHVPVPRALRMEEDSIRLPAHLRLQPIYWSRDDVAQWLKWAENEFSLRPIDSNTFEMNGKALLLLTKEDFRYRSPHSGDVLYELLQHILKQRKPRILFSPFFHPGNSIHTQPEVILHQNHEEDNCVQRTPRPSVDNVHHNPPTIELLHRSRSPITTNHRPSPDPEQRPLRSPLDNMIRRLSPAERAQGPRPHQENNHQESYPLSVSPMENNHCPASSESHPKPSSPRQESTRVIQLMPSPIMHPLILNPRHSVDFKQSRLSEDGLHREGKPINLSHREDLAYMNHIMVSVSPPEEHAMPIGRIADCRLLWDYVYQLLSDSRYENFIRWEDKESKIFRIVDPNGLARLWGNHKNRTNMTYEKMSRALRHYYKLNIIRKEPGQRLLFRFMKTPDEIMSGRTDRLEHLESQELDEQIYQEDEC
Sequence,binding signal (ERF),binding signal (ETV3L),binding signal (ETS2),binding signal (SPDEF),binding signal (ETV7),binding signal (ELF5),binding signal (ETV3),binding signal (ETV6)
GATCCT,"1.3 fold enrichment (6-mer frequency, TF over GST control)","1.21 fold enrichment (6-mer frequency, TF over GST control)","1.32 fold enrichment (6-mer frequency, TF over GST control)","1.84 fold enrichment (6-mer frequency, TF over GST control)","1.2 fold enrichment (6-mer frequency, TF over GST control)","1.29 fold enrichment (6-mer frequency, TF over GST control)","1.25 fold enrichment (6-mer frequency, TF over GST control)","1.28 fold enrichment (6-mer frequency, TF over GST control)"
ATACAC,"1.32 fold enrichment (6-mer frequency, TF over GST control)","1.18 fold enrichment (6-mer frequency, TF over GST control)","1.16 fold enrichment (6-mer frequency, TF over GST control)","1.28 fold enrichment (6-mer frequency, TF over GST control)","1.21 fold enrichment (6-mer frequency, TF over GST control)","1.15 fold enrichment (6-mer frequency, TF over GST control)","1.17 fold enrichment (6-mer frequency, TF over GST control)","1.12 fold enrichment (6-mer frequency, TF over GST control)"
ACATTA,"1.21 fold enrichment (6-mer frequency, TF over GST control)","1.15 fold enrichment (6-mer frequency, TF over GST control)","1.19 fold enrichment (6-mer frequency, TF over GST control)","1.12 fold enrichment (6-mer frequency, TF over GST control)","1.15 fold enrichment (6-mer frequency, TF over GST control)","1.1 fold enrichment (6-mer frequency, TF over GST control)","1.15 fold enrichment (6-mer frequency, TF over GST control)","1.16 fold enrichment (6-mer frequency, TF over GST control)"
CTTGAT,"1.47 fold enrichment (6-mer frequency, TF over GST control)","1.42 fold enrichment (6-mer frequency, TF over GST control)","1.35 fold enrichment (6-mer frequency, TF over GST control)","1.34 fold enrichment (6-mer frequency, TF over GST control)","1.28 fold enrichment (6-mer frequency, TF over GST control)","1.39 fold enrichment (6-mer frequency, TF over GST control)","1.35 fold enrichment (6-mer frequency, TF over GST control)","1.24 fold enrichment (6-mer frequency, TF over GST control)"
CATTCT,"1.43 fold enrichment (6-mer frequency, TF over GST control)","1.31 fold enrichment (6-mer frequency, TF over GST control)","1.23 fold enrichment (6-mer frequency, TF over GST control)","1.24 fold enrichment (6-mer frequency, TF over GST control)","1.35 fold enrichment (6-mer frequency, TF over GST control)","1.27 fold enrichment (6-mer frequency, TF over GST control)","1.21 fold enrichment (6-mer frequency, TF over GST control)","1.34 fold enrichment (6-mer frequency, TF over GST control)"
CACGAT,"1.29 fold enrichment (6-mer frequency, TF over GST control)","1.23 fold enrichment (6-mer frequency, TF over GST control)","1.24 fold enrichment (6-mer frequency, TF over GST control)","1.26 fold enrichment (6-mer frequency, TF over GST control)","1.32 fold enrichment (6-mer frequency, TF over GST control)","1.17 fold enrichment (6-mer frequency, TF over GST control)","1.29 fold enrichment (6-mer frequency, TF over GST control)","1.27 fold enrichment (6-mer frequency, TF over GST control)"
TCTAGT,"1.25 fold enrichment (6-mer frequency, TF over GST control)","1.05 fold enrichment (6-mer frequency, TF over GST control)","1.17 fold enrichment (6-mer frequency, TF over GST control)","1.06 fold enrichment (6-mer frequency, TF over GST control)","1.1 fold enrichment (6-mer frequency, TF over GST control)","1.04 fold enrichment (6-mer frequency, TF over GST control)","1.08 fold enrichment (6-mer frequency, TF over GST control)","1.12 fold enrichment (6-mer frequency, TF over GST control)"
TAGTAT,"1.29 fold enrichment (6-mer frequency, TF over GST control)","1.23 fold enrichment (6-mer frequency, TF over GST control)","1.27 fold enrichment (6-mer frequency, TF over GST control)","1.15 fold enrichment (6-mer frequency, TF over GST control)","1.44 fold enrichment (6-mer frequency, TF over GST control)","1.25 fold enrichment (6-mer frequency, TF over GST control)","1.26 fold enrichment (6-mer frequency, TF over GST control)","1.29 fold enrichment (6-mer frequency, TF over GST control)"
GATTCC,"1.15 fold enrichment (6-mer frequency, TF over GST control)","1.22 fold enrichment (6-mer frequency, TF over GST control)","1.14 fold enrichment (6-mer frequency, TF over GST control)","1.29 fold enrichment (6-mer frequency, TF over GST control)","1.11 fold enrichment (6-mer frequency, TF over GST control)","1.21 fold enrichment (6-mer frequency, TF over GST control)","1.24 fold enrichment (6-mer frequency, TF over GST control)","1.14 fold enrichment (6-mer frequency, TF over GST control)"
TACGTA,"1.3 fold enrichment (6-mer frequency, TF over GST control)","1.38 fold enrichment (6-mer frequency, TF over GST control)","1.42 fold enrichment (6-mer frequency, TF over GST control)","1.35 fold enrichment (6-mer frequency, TF over GST control)","1.15 fold enrichment (6-mer frequency, TF over GST control)","1.31 fold enrichment (6-mer frequency, TF over GST control)","1.37 fold enrichment (6-mer frequency, TF over GST control)","1.32 fold enrichment (6-mer frequency, TF over GST control)"
ACCTCT,"1.52 fold enrichment (6-mer frequency, TF over GST control)","1.32 fold enrichment (6-mer frequency, TF over GST control)","1.23 fold enrichment (6-mer frequency, TF over GST control)","1.4 fold enrichment (6-mer frequency, TF over GST control)","1.48 fold enrichment (6-mer frequency, TF over GST control)","1.34 fold enrichment (6-mer frequency, TF over GST control)","1.4 fold enrichment (6-mer frequency, TF over GST control)","1.39 fold enrichment (6-mer frequency, TF over GST control)"
TGTAAT,"1.14 fold enrichment (6-mer frequency, TF over GST control)","1.18 fold enrichment (6-mer frequency, TF over GST control)","1.23 fold enrichment (6-mer frequency, TF over GST control)","1.25 fold enrichment (6-mer frequency, TF over GST control)","1.26 fold enrichment (6-mer frequency, TF over GST control)","1.22 fold enrichment (6-mer frequency, TF over GST control)","1.05 fold enrichment (6-mer frequency, TF over GST control)","1.22 fold enrichment (6-mer frequency, TF over GST control)"
TCACTG,"1.17 fold enrichment (6-mer frequency, TF over GST control)","1.4 fold enrichment (6-mer frequency, TF over GST control)","1.28 fold enrichment (6-mer frequency, TF over GST control)","1.16 fold enrichment (6-mer frequency, TF over GST control)","1.3 fold enrichment (6-mer frequency, TF over GST control)","1.17 fold enrichment (6-mer frequency, TF over GST control)","1.16 fold enrichment (6-mer frequency, TF over GST control)","1.2 fold enrichment (6-mer frequency, TF over GST control)"
TTGTCT,"1.16 fold enrichment (6-mer frequency, TF over GST control)","1.18 fold enrichment (6-mer frequency, TF over GST control)","1.22 fold enrichment (6-mer frequency, TF over GST control)","1.22 fold enrichment (6-mer frequency, TF over GST control)","1.33 fold enrichment (6-mer frequency, TF over GST control)","1.26 fold enrichment (6-mer frequency, TF over GST control)","1.23 fold enrichment (6-mer frequency, TF over GST control)","1.13 fold enrichment (6-mer frequency, TF over GST control)"
GGTCTC,"2.29 fold enrichment (6-mer frequency, TF over GST control)","2.36 fold enrichment (6-mer frequency, TF over GST control)","2.55 fold enrichment (6-mer frequency, TF over GST control)","1.93 fold enrichment (6-mer frequency, TF over GST control)","2.04 fold enrichment (6-mer frequency, TF over GST control)","2.18 fold enrichment (6-mer frequency, TF over GST control)","2.64 fold enrichment (6-mer frequency, TF over GST control)","1.99 fold enrichment (6-mer frequency, TF over GST control)"
